Laboratory results from PubChem BioAssay AID504834 (National Center for Advancing Translational Sciences (NCATS), 2011).
Out of some 320,000 compounds screened, about 22,000 (6.9%) were called active. Where a call stands in place of a potency, no number is given. Roughly 27% stayed inconclusive and do not appear here. This is one part of a sample in which actives are shown more often than they occur. A number with no mark means an inactive call. Calls come from the whole dose curve; as a rule, active = well fitted inhibition curve with a large enough effect; inconclusive = small, poorly fitted or top-dose-only effect, or another doubt; inactive = no such curve, though single readings can be large or run the other way.

Test: Primary qHTS for delayed death inhibitors of the malarial parasite plastid, 96 hour incubation
Details: P. falciparum luciferase reporter growth; series mostly up to 28.7 µM
Method in brief: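 Parasite growth measured via integrated firefly luciferase reporter in P. falciparum. Infected erythrocytes at 2% hematocrit, 0.05% parasitemia final were treated 96 hours at 37 C under 5% CO2, and luminescence was read.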
Potency is the fitted concentration of half-maximal effect.

Structure (SMILES) | Potency | activity change, negative = inhibition
CCCCCCC(=O)Nc1nc(C)c(-c2csc(Nc3cc(Cl)ccc3OC)n2)s1 | 2.62 µM (active) | –
CCOC(=O)C1(Cc2ccccc2C)CCCN(C(=O)CCc2c(C)noc2C)C1 (stereo not drawn) | 11.7 µM (active) | –
O=C(Nc1ccccc1N1CCCCC1)c1ccc2nccnc2c1 | inactive | –
Cc1c(C(=O)N2CCCc3ccccc32)sc2nc(-c3ccccc3)cn12 | inactive | –
O=[N+]([O-])c1ccc(N/N=C/c2ccccc2)cc1 | inactive | –
Cc1occc1C(=O)N1CCCc2ccccc21 | 10.4 µM (active) | –
CCC(=O)N1CCCc2ccccc21 | inactive | –
Cc1ccc(-c2cc(=O)c3ccc(F)cc3[nH]2)cc1 | 2.94 µM (active) | –
Cc1ccc(-n2c(N)c(C(=O)N3CCOCC3)sc2=S)c(C)c1 | inactive | –
CS(=O)(=O)c1ccc(Cl)c(NC(=O)COC(=O)c2ncc(Cl)c(Cl)c2Cl)c1 | inactive | –
CCCCC(=O)Nc1nc(C)c(-c2csc(Nc3ccc(Cl)cc3)n2)s1 | 3.29 µM (active) | –
COc1ccc(-c2cc(C(=O)NCCCN3CCOCC3)no2)cc1 | inactive | –
O=C(NC1CCN(S(=O)(=O)c2ccc(F)cc2)CC1)c1ccccc1 | inactive | –
Cc1nnc(NC(=O)c2ccc3nccnc3c2)s1 | inactive | –
COc1ccc(Cl)cc1S(=O)(=O)N1CCC(O)(c2ccc(Cl)cc2)CC1 | inactive | –
COc1ccc(OC)c(-c2csc(NC(=O)COC(=O)C3CC3)n2)c1 | inactive | –
COc1ccc(-c2cc(C(=O)NCCCn3ccnc3)no2)cc1 | 8.28 µM (active) | –
Cc1cccc(C2C3=C(CCCC3=O)N=C3c4ccccc4C(=O)C32)c1 (stereo not drawn) | inactive | –
O=C(/C=C/c1cccc([N+](=O)[O-])c1)OCC(=O)N1CCOCC1 | inactive | –
OC(CNC1CCCCC1)c1ccccc1 (stereo not drawn) | 9.28 µM (active) | –
CCNC(=S)N1CCN(C(=O)c2ccco2)CC1 | inactive | –
Cc1ccc(S(=O)(=O)CC(=O)Nc2sc(C)c(C)c2C(N)=O)cc1 | inactive | –
CCOc1cc(C(C(=O)NCC2CCCO2)N(C(=O)Cn2nnc3ccccc32)c2cccc(OC)c2)ccc1O (stereo not drawn) | inactive | –
C/C(=N\NC(=O)c1cccc([N+](=O)[O-])c1)c1cccnc1 | inactive | –
CC(C)c1nnc(NC(=O)COC(=O)/C=C/c2ccc([N+](=O)[O-])cc2)s1 | inactive | –
CN(CCO)c1ccc(/C=N/Nc2nncc3ccccc23)cc1 | inactive | –

Structure (SMILES) | Potency | activity change, negative = inhibition
Cc1cc(C)n(CC(C)NCc2c(C(=O)N3CCOCC3)nc3c(C)cccn23)n1 (stereo not drawn) | inactive | –
COc1cccc(NC(=O)c2nn(C34CC5CC(CC(C5)C3)C4)cc2[N+](=O)[O-])c1 | 8.28 µM (active) | –
COC(=O)c1sc(N2CCN(Cc3ccccc3)CC2)nc1N | inactive | –
O=C(c1ccco1)N1CCN(C(=O)C2CC(c3ccc(F)cc3)=NO2)CC1 (stereo not drawn) | 7.38 µM (active) | –
Cn1cc([N+](=O)[O-])c(C(=O)Nc2ccc3c(c2)OCCO3)n1 | inactive | –
COc1ccc(NC(=O)CNC(=O)Cc2ccccc2)cc1OC | inactive | –
Cc1ccc(S(=O)(=O)c2c[nH]c3ccc(Cl)cc3c2=O)cc1 | inactive | –
Cc1ccc(C)c(OCCC(=O)OCC(=O)NC(=O)NCc2ccccc2)c1 | inactive | –
COc1cc(NC(=O)CN2C(=O)NC(C)(c3ccc(OC(F)F)cc3)C2=O)cc(OC)c1OC (stereo not drawn) | inactive | –
O=[N+]([O-])c1cc(S(=O)(=O)NCCc2ccccn2)ccc1Cl | inactive | –
COc1ccc(-c2csc(NC(=O)COC(=O)Cc3ccc(Cl)cc3Cl)n2)cc1 | inactive | –
O=C(NCc1cc(C(F)(F)F)cc(C(F)(F)F)c1)C1CC(c2cccc(F)c2)=NO1 (stereo not drawn) | inactive | –
O=C(Cc1c(F)cccc1Cl)N1CCN(C(=O)c2ccco2)CC1 | inactive | –
CCc1ccc(NC(=O)N[C@H](C(=O)O)C(C)CC)cc1 (stereo partly drawn) | inactive | –
Cc1ccc(OCC(=O)Nc2ccc(C(=O)O)cc2NC(=O)COc2ccc(C)c(C)c2)cc1C | inactive | –
COc1ccc(CNC(=O)C2CC(c3ccc(C(F)(F)F)cc3)=NO2)cc1 (stereo not drawn) | inactive | –
CCN(CC(=O)Nc1cc(Cl)ccc1C)C(=O)CN1C(=O)NC2(CCCC2)C1=O | inactive | –
C[C@]12CC[C@@H]3c4ccc(O)cc4C[C@@H](CCCCCCCCCS(=O)CCCC(F)(F)C(F)(F)F)C3[C@@H]1CC[C@@H]2O (stereo partly drawn) | 6.01 µM (active) | –
Cc1cc(=O)oc2c(C)c(OCC(=O)NCCc3ccc(S(N)(=O)=O)cc3)ccc12 | inactive | –
CN1CCN(Cc2c(C(=O)N3CCc4ccccc4C3)nc3ccc(Cl)cn23)CC1 | inactive | –
CCOC(=O)N1CCN(CC(=O)Nc2ccc(F)cc2)CC1 | inactive | –
CCOC(=O)N1CCN(C(=O)C2CC(c3ccc(F)cc3)=NO2)CC1 (stereo not drawn) | 4.65 µM (active) | –
CC(=O)Nc1ccc(S(=O)(=O)Oc2ccc(Br)cc2C(=S)N2CCOCC2)cc1 | inactive | –
O=C(NC1CCCCC1)c1cc([N+](=O)[O-])ccc1N1CCOCC1 | inactive | –
COc1ccc(-c2oc3ncn(Cc4ccco4)c(=N)c3c2-c2ccc(OC)cc2)cc1 | 6.57 µM (active) | –
COc1ccc(-c2ccc(OC(=O)NC3CCS(=O)(=O)C3)cc2)cc1 (stereo not drawn) | inactive | –

Structure (SMILES) | Potency | activity change, negative = inhibition
O=[N+]([O-])c1ccc2c(c1)C(N1CCOCC1)/C(=C/C1(O)CCCCC1)O2 (stereo not drawn) | 1.65 µM (active) | –
O=C(c1ccco1)N1CCN(C(=O)C2CC(c3ccc(Cl)c(Cl)c3)=NO2)CC1 (stereo not drawn) | 5.86 µM (active) | –
Cc1ccc(C)c(NC(=O)c2ccc3nccnc3c2)c1 | 8.28 µM (active) | –
O=C(NCCCn1ccnc1)c1cc(-c2ccccc2)on1 | inactive | –
Cc1nc(C)c(-c2csc(NCCc3ccccc3)n2)s1 | inactive | –
CCOC(=O)C(O)(c1ccc(N=Cc2ccccc2O)c(C)c1)C(F)(F)F (stereo not drawn) | inactive | –
O=C(NNC(=O)C1CCC1)c1ccccc1 | inactive | –
CC(CCc1ccccc1)NC(=O)COC(=O)c1ccc(F)cc1 (stereo not drawn) | inactive | –
COc1ccccc1C(=O)N/C(=C/c1ccco1)C(=O)Nc1ccc(C(=O)O)cc1 | inactive | –
CC(C)(C)OC(=O)NNc1c2ccccc2nc2ccccc12 | inactive | –
CCCCN(C)CCC(=O)Nc1ccc(Cl)cc1 | inactive | –
O=C(COC(=O)c1ccc2ncsc2c1)Nc1ccc(Cl)cc1 | inactive | –
CCN(CC)CCN(C(=O)c1ccc(S(=O)(=O)N2CCOCC2)cc1)c1nc2cc3c(cc2s1)OCCO3 | inactive | –
COc1ccc(NC(=O)C2COc3ccccc3O2)cc1 (stereo not drawn) | 1.17 µM (active) | –
COc1ccc(Nc2nc(Cl)nc(NCc3ccco3)n2)cc1 | inactive | –
CCCN(CC(=O)Nc1ccccc1C)C(=O)c1ccc2[nH]c3c(c2c1)CC(C)CC3 (stereo not drawn) | 13.1 µM (active) | –
CCOC(=O)C(O)(c1ccc(N)c(OC)c1)C(F)(F)F (stereo not drawn) | 2.62 µM (active) | –
CC1(C)CC(=O)C=C(N2CCCC2)C1 | inactive | –
O=C1CC(N2CCN(C(c3ccccc3)c3ccccc3)CC2)C(=O)N1 (stereo not drawn) | inactive | –
O=C(CCNC(=O)c1ccc([N+](=O)[O-])cc1)NC1CCCCC1 | inactive | –
Cc1cccc(-n2c(N)c(C(=O)N3CCN(C)CC3)sc2=S)c1 | inactive | –
Cc1cccc2cc3c(N)c(C(=O)N4CCCc5ccccc54)sc3nc12 | 11.7 µM (active) | –
O=C(COc1nsnc1N1CCOCC1)Nc1ccccc1Cl | inactive | –
C=CCNC(=O)COc1coc(CN2CCN(Cc3ccccc3)CC2)cc1=O | 13.1 µM (active) | –
COc1cccc(/C=C/C(=O)OCC(=O)N2CCN(c3ccccc3)CC2)c1 | inactive | –
CCOC(=O)c1c(N=CN(C)C)c(C#N)c2n1CCCC2 | inactive | –

Structure (SMILES) | Potency | activity change, negative = inhibition
COc1cccc(NC(=O)c2ccc(Cn3cc([N+](=O)[O-])cn3)o2)c1 | inactive | –
COc1ccc(/C(C)=N/N2CCOCC2)c(O)c1 | inactive | –
CCCCC(=O)N/N=C(\C)CC(=O)Nc1cc(Cl)ccc1OC | inactive | –
Cc1ccc(CC2CC(=O)N(c3cc(C)ccc3C)C2=O)cc1 (stereo not drawn) | inactive | –
COC(=O)c1ccc(NC(=O)CSc2nc(N)c(NC(=O)c3ccc(Br)o3)c(=O)[nH]2)cc1 | inactive | –
C=CCCC(=O)Nc1nc(C)c(-c2csc(Nc3ccc(Cl)cc3)n2)s1 | 0.657 µM (active) | –
COC(=O)Cc1ccc(OCC(=O)NC2CCCC2)cc1 | inactive | –
CCOC(=O)c1csc(NC(=O)Nc2cccc(OC)c2)n1 | inactive | –
CCCn1nc(C(=O)N2CCCc3ccccc32)c2ccccc2c1=O | inactive | –
CC(C)OCCCNC(=O)CN1C(=O)/C(=C/c2ccccc2F)Oc2ccccc21 | inactive | –
COc1ccc2[nH]c3c(=O)n(Cc4ccco4)cnc3c2c1 | – | 6.11% [at 5.75 µM]
Cc1ccc(S(=O)(=O)NC(=O)c2cccc(C)c2)cc1 | inactive | –
CN(c1ccccc1)S(=O)(=O)c1ccc2[nH]c(=O)[nH]c2c1 | inactive | –
O=C(c1ccco1)N1CCN(C(=O)c2ccc(COc3ccc(F)cc3)o2)CC1 | inactive | –
COc1ccc2oc(=O)c(C(=O)N3CCCc4ccccc43)cc2c1 | inactive | –
O=C(N/N=C/c1cccnc1)c1cc2ccccc2cc1O | inactive | –
CCn1ncc(C2=NOC(C(=O)N3CCN(c4ccccc4)CC3)C2)c1C (stereo not drawn) | inactive | –
O=C(Nc1cccc([N+](=O)[O-])c1)N1CCc2ccccc2C1 | inactive | –
O=C(c1ccc2c(c1)OCO2)N1CCN(C(=O)c2ccco2)CC1 | inactive | –
COC(=O)C(O)(c1ccc(NC(=O)c2ccco2)c(OC)c1)C(F)(F)F (stereo not drawn) | – | 2.22% [at 5.75 µM]
COC(=O)C1[C@H]2SC(C)(C)C(C(=O)OC)N2C(=O)N1Cc1nc2ccccc2s1 (stereo partly drawn) | inactive | –
COc1ccc(OC)c(Nc2nc(-c3ccc(O)c(O)c3)cs2)c1 | inactive | –
O=C(COC(=O)C1(c2ccc(F)cc2)CCCC1)N1CCNC1=O | inactive | –
CCOc1ccc(S(=O)(=O)Nc2ccc(OC)nc2)cc1 | inactive | –
CC(=O)c1sc(NC(=O)CCCOc2ccccc2C)nc1C | inactive | –
